In PubChem BioAssay AID652018 (The Scripps Research Institute Molecular Screening Center, 2013) one finds anti-target count and outcome data, which are given here for 23 compounds.

Activity calls are given as the source filed them.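 How the source made its calls: active means at least 50% inhibition of LYPLA1 or LYPLA2 at 300 nM, with no off-target enzyme hit at any dose; inactive means under 50% inhibition on both enzymes, or any off-target hit.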

For this test, the system named is Anti-Targets. The test can be described thus: LYPLA1 inhibitor selectivity over serine hydrolases, late-stage follow-up, selectivity assay for LYPLA1 inhibitor project, cell lysate, competitive ABPP, HEK293T proteome, set 2 (AID 652018). The note with it: competitive ABPP FP-PEG-Rh gel; anti-targets hit, at 10 µM.

On to `COc1ccc(N2CCN(C(=O)n3ccnn3)CC2)cc1`, for which the anti-target count came to 0 and the result was inactive.
For `O=C(CN1CCN(C(=O)n2nc(Br)c(Br)n2)CC1)Nc1cc(C(F)(F)F)ccc1Cl`, in that order: 0 and “inactive”.
Taken in the same sequence, the figures for `O=C(CN1CCN(C(=O)n2cc(-c3ccc(-c4ccccc4)cc3)nn2)CC1)Nc1cc(C(F)(F)F)ccc1Cl` were 0 and “inactive”.
For the compound `O=C(N1CCN(c2ccc(Br)cc2)CC1)n1ncc(C(O)(c2ccccc2)c2ccccc2)n1`, the anti-target count was found to be 0 and the outcome was inactive.
As for `O=C(CN1CCN(C(=O)n2cncn2)CC1)Nc1cc(C(F)(F)F)ccc1Cl`, the anti-target count worked out at 0 and the compound was called inactive.
Taken in the same sequence, the figures for `O=C(CN1CCN(C(=O)n2cc(-c3ccc(OC(F)(F)F)cc3)nn2)CC1)Nc1cc(C(F)(F)F)ccc1Cl` were 0 and “inactive”.
On to `COc1ccc(N2CCN(C(=O)n3nc(Br)nc3Br)CC2)cc1`, for which the anti-target count came to 0 and the outcome was inactive.
For `O=C(CN1CCN(C(=O)n2ncc(-c3ccc(OC(F)(F)F)cc3)n2)CC1)Nc1cc(C(F)(F)F)ccc1Cl`, in that order: 0 and “inactive”.
Consider `O=C(N1CCN(c2ccc(Cl)c(Cl)c2)CC1)n1ncc(C(O)(c2ccccc2)c2ccccc2)n1`, for which the anti-target count was 0 and the outcome was inactive.
For `COc1ccc(N2CCN(C(=O)n3nccn3)CC2)cc1`, the anti-target count stood at 0 and the result was inactive.
Taken in the same sequence, the figures for `O=C(CN1CCN(C(=O)n2ncc(-c3ccc(-c4ccccc4)cc3)n2)CC1)Nc1cc(C(F)(F)F)ccc1Cl` were 0 and “inactive”.
For `O=C(CN1CCN(C(=O)n2cc(C(O)(c3ccccc3)c3ccccc3)nn2)CC1)Nc1cc(C(F)(F)F)ccc1Cl`, in that order: 0 and “inactive”.
For `O=C(CN1CCN(C(=O)n2nccn2)CC1)Nc1cc(C(F)(F)F)ccc1Cl`, in that order: 0 and “inactive”.
For the compound `COc1ccc(N2CCN(C(=O)n3ncc(-c4ccccc4)n3)CC2)cc1`, the anti-target count came out at 0 and the result was inactive.
Taken in the same sequence, the figures for `COc1ccc(N2CCN(C(=O)n3cc(-c4ccc(OC(F)(F)F)cc4)nn3)CC2)cc1` were 0 and “inactive”.
As for `COc1ccc(N2CCN(C(=O)n3ncc(C(O)(c4ccccc4)c4ccccc4)n3)CC2)cc1`, the anti-target count was found to be 1 and the compound was called active.
Taken in the same sequence, the figures for `COc1ccc(N2CCN(C(=O)n3ncc(-c4ccc(OC(F)(F)F)cc4)n3)CC2)cc1` were 0 and “inactive”.
Taken in the same sequence, the figures for `COc1ccc(N2CCN(C(=O)n3cc(C(O)(c4ccccc4)c4ccccc4)nn3)CC2)cc1` were 2 and “active”.
For `COc1ccc(N2CCN(C(=O)n3nc(Br)c(Br)n3)CC2)cc1`, in that order: 2 and “active”.
Regarding `O=C(CN1CCN(C(=O)n2ncc(C(O)(c3ccccc3)c3ccccc3)n2)CC1)Nc1cc(C(F)(F)F)ccc1Cl`, the anti-target count worked out at 1 and the outcome was active.
In the case of `O=C(CN1CCN(C(=O)n2nc(Br)nc2Br)CC1)Nc1cc(C(F)(F)F)ccc1Cl`, the anti-target count worked out at 0 and the outcome was inactive.
For `O=C(CN1CCN(C(=O)n2ncc(-c3ccc(Br)cc3)n2)CC1)Nc1cc(C(F)(F)F)ccc1Cl`, in that order: 0 and “inactive”.
Taken in the same sequence, the figures for `COc1ccc(N2CCN(C(=O)n3cncn3)CC2)cc1` were 0 and “inactive”.
